Screens: PubChem, National Center for Advancing Translational Sciences (NCATS)
Giardia FBPA inh: inhibitors of Giardia lamblia fructose-1,6-bisphosphate aldolase. A8B2U2. purified Giardia FBPA. Potency, µM (highest dose often 59.6 µM), most hits filed as inhibitors. 290,000 compounds, 0.71% hits; also: nearly all actives have a fitted effect of over 55% in size
Target sequence (A8B2U2 whole entry, looked up): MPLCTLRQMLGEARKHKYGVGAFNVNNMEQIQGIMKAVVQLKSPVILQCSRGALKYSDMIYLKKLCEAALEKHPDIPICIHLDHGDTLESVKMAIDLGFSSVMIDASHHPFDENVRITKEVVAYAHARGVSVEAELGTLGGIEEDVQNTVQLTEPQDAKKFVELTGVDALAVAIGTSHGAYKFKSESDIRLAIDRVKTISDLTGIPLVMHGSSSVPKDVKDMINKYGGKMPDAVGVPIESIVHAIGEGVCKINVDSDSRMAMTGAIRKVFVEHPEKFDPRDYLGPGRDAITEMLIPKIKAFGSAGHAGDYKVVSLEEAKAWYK
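Giardia FBPA (40 nM reagent) was preincubated 10 min at RT with compound (up to 57.5 uM final), then substrate plus GAPDH/TPI/NAD/arsenate coupling system with diaphorase/resazurin was added; resorufin fluorescence (525/598 nm) was read after 20 min.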
TbPYK inhibitor: T. brucei pyruvate kinase inhibition; 410,000 compounds, 0.12% hits; TbPYK enzyme, Kinase-Glo Plus ATP luminescence, 45 min; Potency, µM (titrated, usually from 76.8 µM), most hits filed as inhibitors; Q57TT1; AID 624173; also: nearly all actives have a fitted effect of over 50% in size
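Glycolytic pyruvate kinase of T. brucei was incubated with substrate, test compound and 130 uM ADP for 45 minutes at room temperature. Luminescent Kinase-Glo Plus signal was measured after 10 minutes.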
LmPK inhibitor: LmPK (Leishmania mexicana) enzyme inhibition. Q27686. purified LmPK, Kinase-Glo ATP luminescence, 1 h. Potency, µM (doses to about 57.5 µM), most hits filed as inhibitors. 290,000 compounds, 0.37% hits. AID 1721
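Purified LmPK (0.1 nM) with 0.5 mM PEP and 0.1 mM ADP in imidazole buffer pH 7.2 with MgCl2/KCl, 1 h at room temperature. ATP formed was read by luciferase luminescence and normalized to no-enzyme and uninhibited controls.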
RE007 growth inh: less growth of the S. pombe RE007 Vpr strain | S. pombe RE007 Vpr strain, BacTiter-Glo ATP luminescence, 24 h | Potency, µM (doses to about 92.2 µM), most hits filed as inhibitors | 360,000 compounds, 0.21% hits | AID 651644; active = well fitted falling curve with a large enough effect; inconclusive = small, poorly fitted or top-dose-only effect; inactive = no such curve, though single readings can be large or run the other way; also: nearly all actives have a fitted effect of over 50% in size
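Fission yeast RE007 carrying one integrated HIV-1 vpr copy, seeded at OD 0.01 in PMG+AL medium with 23 nL pinned compound. Grown 24 h at 30 degrees; viability read by BacTiter-Glo luminescence after 5 min.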
CHX counter: counter-screen hit for Shiga toxin inhibitors, cycloheximide; 300,000 compounds, 12% hits; AID 2314; cell reporter, cycloheximide protein synthesis inhibition counterscreen; max response, %; in the data active = max response mostly above about 13%, no sharp cut-off; inactive = mostly below about 14%; also: read at 38.3 µM for the half of the compounds with a filed dose
Shiga inhibitor: Shiga toxin inhibition; inhibition, % at 38.7 µM; AID 2315; Vero cells, Shiga toxin protein synthesis inhibition reporter; 290,000 compounds, 9.2% hits; in the data active = inhibition mostly above about 28%, no sharp cut-off; inactive = mostly below about 43%
Each line names hits and unclear results; the compound was inactive in the other large screens. The sample as a whole holds a higher share of hits than the screen did. Unless noted, calls follow the shape of the dose curve; as a rule, active = well fitted curve in the direction sought with a large enough effect; inconclusive = small, poorly fitted or top-dose-only effect, or another doubt; inactive = no such curve, though single readings can be large; an effect the other way counts as inactive or inconclusive.

Fc1ccc(/C=N/NC(=S)Nc2ccc(Cl)cc2)cc1F	CHX counter 21.9
Cc1cc(NC(=O)COc2cccc(C)c2C)no1	CHX counter 28, Shiga inhibitor 60
CN(C)c1ccc(/C=C(/C#N)C(=O)NCc2ccccc2)o1	CHX counter 59
COc1cccc(CSc2nc3n(n2)C(c2cccs2)C(C(=O)Nc2ccccc2C)=C(C)N3)c1 (configuration not stated)	none (no result: Giardia FBPA inh, LmPK inhibitor, RE007 growth inh, CHX counter, Shiga inhibitor)
CCOc1ccc2nc(N3CCCC(C(=O)NCCCN4CC(C)CC(C)C4)C3)sc2c1 (configuration not stated)	CHX counter 31.7
O=c1cc(-c2ccc3c(c2)OCCO3)oc2ccc(Cl)cc12	CHX counter 47, Shiga inhibitor 76
COc1ccccc1OCC(=O)Nc1nc2c(s1)CC(C)CC2 (configuration not stated)	none (no result: Giardia FBPA inh, LmPK inhibitor, RE007 growth inh, CHX counter, Shiga inhibitor)
Cc1ccc(CN2CCC(CNC(=O)Nc3c(C)cccc3C)C2)cc1 (configuration not stated)	none (no result: Giardia FBPA inh, LmPK inhibitor, RE007 growth inh, CHX counter, Shiga inhibitor)
Cc1csc(NC(=O)Cc2c(F)cccc2Cl)n1	CHX counter 35 (no result: Shiga inhibitor)
COc1ccc(S(=O)(=O)N2CCN(c3ccc(F)cc3)CC2)cc1C(=O)N1CCOCC1	none
COc1ccc(Cl)cc1NC(=O)Nc1cc(C)on1	CHX counter 36, Shiga inhibitor 61 (no result: Giardia FBPA inh)
C/C(=N\Nc1cc(Cl)nc(C)n1)c1ccccc1	CHX counter 28, Shiga inhibitor 46
c1ccc2c(c1)CC(N1CCN(c3cccc4c3OCCO4)CC1)C2	none (no result: TbPYK inhibitor, LmPK inhibitor, RE007 growth inh)
COc1ccc(N2C(=O)c3ccccc3NC2c2ccc(OC)c(CSc3ccccn3)c2)cc1 (configuration not stated)	CHX counter 56
COc1ccccc1C(=O)N/N=C(\C)CC(=O)Nc1ccc2c(c1)OCCO2	none
O=c1c2c3c(sc2nc2n1CCCCC2)CCC3	RE007 growth inh inconclusive
C/C(=N/Nc1cc(-c2ccccc2)nc(-c2ccccc2)n1)c1ccc(O)cc1	CHX counter 23
CS(=O)(=O)NN1C(=O)c2ccccc2NC1c1cc2ccccc2nc1Cl (configuration not stated)	CHX counter 16
Cc1ccc(C)c(S(=O)(=O)NCC(c2ccco2)S(=O)(=O)c2ccc(F)cc2)c1 (configuration not stated)	none (no result: Giardia FBPA inh, LmPK inhibitor, RE007 growth inh, CHX counter, Shiga inhibitor)
CN(C)/C=N/C(=S)Nc1ccccc1Cl	Giardia FBPA inh inconclusive, CHX counter 39, Shiga inhibitor 49
COc1ccc(CCNC(=O)Cc2cc(OCc3ccccc3)c(OC)cc2[N+](=O)[O-])cc1OC	none
OC1CCN(c2c3c(nc4cc(-c5ccc(F)cc5)nn24)CCC3)CC1	none
CC(C)CCOc1ccc(C(=O)NN2C(=O)NC3(CCCCC3)C2=O)cc1	none (no result: Giardia FBPA inh, LmPK inhibitor, CHX counter, Shiga inhibitor)
O=C(Nc1cccc(-c2nc3ccccc3o2)c1)C(F)(F)F	none (no result: Giardia FBPA inh, LmPK inhibitor, RE007 growth inh, CHX counter, Shiga inhibitor)
O=C(O)[C@H]1CN(CCCP(=O)(O)O)CCN1	none (no result: TbPYK inhibitor, LmPK inhibitor, RE007 growth inh, CHX counter, Shiga inhibitor)
COc1ccc2cc3cc(C(=O)Nc4ccc5c(c4)OCO5)oc3nc2c1	none
Cc1ccc(N2CCN(C(=O)Nc3cn(CC(C)C)c(=O)c4ccccc34)CC2)c(C)c1	none (no result: Giardia FBPA inh, LmPK inhibitor, RE007 growth inh, CHX counter, Shiga inhibitor)
COCCNC(=O)/C(C#N)=C/c1ccc(SC)cc1	CHX counter 30, Shiga inhibitor 65
CCn1nnc(NC(=O)c2cc3ccccc3o2)n1	CHX counter 30, Shiga inhibitor 81
CC(C)OC(=O)c1ccc(NC(=O)c2ccco2)cc1	CHX counter 46, Shiga inhibitor 77
COC(=O)NC(c1cccc(F)c1)C(C(C)=O)C(=O)OC (configuration not stated)	none (no result: TbPYK inhibitor, LmPK inhibitor, RE007 growth inh, CHX counter, Shiga inhibitor)
CN(N)C(=S)Nc1ccc(F)cc1	none
N#C/C(=C/c1ccc(Cl)cc1)c1nc(-c2ccc(Br)cc2)cs1	none (no result: Giardia FBPA inh, LmPK inhibitor, RE007 growth inh, CHX counter, Shiga inhibitor)
COc1ccc2cc3cc(C(=O)NCc4ccc(C)cc4)oc3nc2c1	none (no result: Giardia FBPA inh, LmPK inhibitor, RE007 growth inh, CHX counter, Shiga inhibitor)
Oc1c(Br)cc(/C=N/Nc2ccc(Cl)nn2)cc1Br	none
c1ccc(C2COC(c3cccs3)=N2)cc1 (configuration not stated)	CHX counter 23
Brc1ccc(Nc2ncnc3[nH]ncc23)cc1	none
CCOc1ccc(-c2cc3c(=O)n(Cc4nc(-c5ccccc5OCC)oc4C)ccn3n2)cc1Cl	none (no result: Giardia FBPA inh, LmPK inhibitor, RE007 growth inh, CHX counter, Shiga inhibitor)
COc1ccc(C2CC(=O)N(CC(=O)NCC3CCCO3)c3ccccc3S2)cc1OC (configuration not stated)	CHX counter 25
COc1cc(S(=O)(=O)NCCc2c(C)[nH]c3ccc(C)cc23)ccc1Br	none (no result: Giardia FBPA inh, LmPK inhibitor, RE007 growth inh, CHX counter, Shiga inhibitor)
Fc1ccccc1-c1nc2ncccc2o1	CHX counter 23, Shiga inhibitor 58
CN(C(=O)Nc1ccccc1)C1CCCc2ccccc21 (configuration not stated)	CHX counter 19, Shiga inhibitor 71
COC(=O)Cc1csc(Nc2ccccc2Cl)n1	CHX counter 35.8, Shiga inhibitor 51.7
O=C(/C=C/Nc1cccc(C(F)(F)F)c1)c1ccc(Oc2ncccn2)cc1	CHX counter 47, Shiga inhibitor 87
Cc1ccc(Nc2nc(-c3c(C)nc4ccccn34)cs2)cc1	RE007 growth inh inconclusive
Clc1cccc(-c2nnc(-c3ccno3)o2)c1	RE007 growth inh inconclusive
CO[C@]1(C)C[C@H]2O[C@]1(C)n1c3ccccc3c3c4c(c5c6ccccc6n2c5c31)C(=O)N(C)C4	none (no result: TbPYK inhibitor, LmPK inhibitor, RE007 growth inh)
Cc1ccc(C(C[N+](=O)[O-])c2c(C)[nH]n(-c3ccccc3)c2=O)cc1 (configuration not stated)	Giardia FBPA inh inconclusive, RE007 growth inh 20µM
Cc1ccc(/C=C(\C#N)C(=O)Nc2cccc(Br)c2)o1	none (no result: Giardia FBPA inh, LmPK inhibitor, RE007 growth inh, CHX counter, Shiga inhibitor)
CC(C)(C)NC(=O)C(=O)NNC(=O)c1ccccc1	none
Cc1cc(CN(C)C(=O)c2ccc(OC3CCN(CCc4ccccc4)CC3)cc2)on1	none
CCc1ccc(OCC(=O)NC(C)(C)C)cc1	CHX counter 23, Shiga inhibitor 44
CN(C)/C=C/C(=O)c1cnc(-c2ccccc2)s1	CHX counter 52, Shiga inhibitor 104
CC1=Nc2nc(N3CCCCC3)c(C#N)c3c4c(nc(c23)N1)N(c1ccc(C(C)C)cc1)C(=O)C4	none
COc1cccc(-c2csc(NNC(=O)c3cccs3)n2)c1	none
NC(=O)NCCCC(=O)OCC(=O)c1ccc2ccccc2c1	CHX counter 21
COc1ccc(/C=N/NC(=O)c2cccc(Br)c2)cc1CSc1ccccn1	none
CCOC(=O)C1CCN(C(=O)c2cc3c(ccc4ccccc43)o2)CC1	CHX counter 59.4, Shiga inhibitor 120.8 (no result: Giardia FBPA inh)
O=C(CN1CCCc2ccccc21)N/N=C/c1ccccc1	CHX counter 21 (no result: RE007 growth inh)
COCCN(C(=O)c1ccc(OC2CCN(S(=O)(=O)N(C)C)CC2)cc1)C(C)C	CHX counter 11
CCCC(=O)Nc1ccccc1NC(=O)c1ccc2c(c1)OCO2	none
CC(=O)NCCC(=O)Nc1nc(-c2ccc3ccccc3c2)cs1	CHX counter 29, Shiga inhibitor 52
CCCCC(=O)Nc1cccc(-c2nnc(-c3ccccc3)o2)c1	CHX counter 35.4, Shiga inhibitor 42.8
